From PubChem BioAssay AID1159580 (chemical genetic matrix, 2015)
About 2,000 (36%) of roughly 5,500 compounds were called active. About 18% were inconclusive and are not listed. No stated cut-off is given here; in the data, active means normalized growth mostly below about 0.91 (no sharp cut-off); inconclusive means no clear call, values can overlap the other calls; inactive means mostly above about 0.92. The list shows a part of the results.

Assay: chemical genetic growth profiling, strain panel (AID 1159580);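 further: tested at 20 µM; growth read once vehicle control cultures reached saturation at 30 °C; 1 = growth at the plate median or of vehicle wells; lower values mean less growth of the strain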
Settings: S. cerevisiae deletion strains, growth OD

Measured: normalized growth

CC1(C)C(=O)C=CC2(C)C3CCC4(C)C(c5ccoc5)CC5OC54C3C(O)CC12 (stereo unspecified)
inactive: locus YAL013W, strain DEP1, hits give low values 0.975 | locus YBR021W, strain FUR4, hits give low values 0.985 | locus YBR229C, strain ROT2, hits give low values 0.995 | locus YCL029C, strain bik1, hits give low values 1.01 | locus YDL035C, strain GPR1, hits give low values 0.942 | locus YDL074C, strain BRE1, hits give low values 0.862 | locus YDL101C, strain DUN1, hits give low values 0.958 | locus YDL134C, strain PPH21, hits give low values 0.945 | locus YDL185W, strain tfp1, hits give low values 1.02 | locus YDL192W, strain arf1, hits give low values 0.986 | locus YDR101C, strain arx1, hits give low values 0.98 | locus YDR162C, strain NBP2, hits give low values 0.882 | locus YDR318W, strain mcm21, hits give low values 0.992 | locus YDR388W, hits give low values 1.02 | locus YDR502C, strain sam2, hits give low values 1.01 | locus YER110C, hits give low values 1.03 | locus YER155C, strain BEM2, hits give low values 0.988 | locus YER167W, strain BCK2, hits give low values 0.961 | locus YGL078C, strain dbp3, hits give low values 1.02 | locus YGL086W, strain mad1, hits give low values 0.975 | locus YGL248W, strain PDE1, hits give low values 0.958 | locus YGR135W, strain pre9, hits give low values 0.984 | locus YGR229C, strain SMI1, hits give low values 0.868 | locus YGR252W, strain gcn5, hits give low values 0.981 | locus YHR030C, strain SLT2, hits give low values 1 | locus YHR079C, strain IRE1 (second series), hits give low values 1.02 | locus YHR094C, strain hxt1, hits give low values 1.02 | locus YHR129C, strain ARP1, hits give low values 0.977 | locus YHR200W, strain rpn10, hits give low values 0.993 | locus YIL066C, strain RNR3, hits give low values 0.926 | locus YIL073C, strain SPO22, hits give low values 0.999 | locus YIL125W, strain kgd1, hits give low values 0.999 | locus YIR030C, strain dcg1, hits give low values 1.01 | locus YJL095W, strain BCK1, hits give low values 0.884 | locus YJL134W, strain LCB3, hits give low values 0.992 | locus YJL168C, strain set2, hits give low values 1.01 | locus YJL187C, strain SWE1 (second series), hits give low values 0.955 | locus YJR075W, strain HOC1, hits give low values 0.981 | locus YKL009W, strain mrt4, hits give low values 1.01 | locus YKL068W, hits give low values 1.01 | locus YKL085W, strain MDH1 (second series), hits give low values 1 | locus YKL085W, strain MDH1, hits give low values 1 | locus YKR001C, strain vps1, hits give low values 0.984 | locus YLR039C, strain RIC1, hits give low values 0.785 | locus YLR058C, strain SHM2, hits give low values 0.975 | locus YLR102C, strain apc9, hits give low values 1.01 | locus YLR268W, strain sec22, hits give low values 0.987 | locus YLR330W, strain CHS5, hits give low values 0.965 | locus YLR371W, strain rom2, hits give low values 1 | locus YLR418C, strain cdc73, hits give low values 0.951 | locus YML016C, strain PPZ1, hits give low values 0.993 | locus YML032C, strain rad52, hits give low values 1 | locus YML124C, strain tub3, hits give low values 1.01 | locus YMR078C, strain ctf18, hits give low values 1 | locus YMR223W, strain ubp8, hits give low values 0.993 | locus YMR307W, strain GAS1, hits give low values 0.842 | locus YNL067W, strain RPL9B, hits give low values 0.978 | locus YNL128W, strain TEP1, hits give low values 0.972 | locus YNL153C, strain GIM3, hits give low values 0.983 | locus YNL233W, strain BNI4, hits give low values 0.938 | locus YNL250W, strain rad50, hits give low values 1.02 | locus YNL271C, strain bni1, hits give low values 1.01 | locus YNL298W, strain CLA4, hits give low values 1.03 | locus YNL307C, strain MCK1, hits give low values 1 | locus YNR052C, strain pop2, hits give low values 0.995 | locus YOL006C, strain TOP1, hits give low values 0.956 | locus YOL012C, strain htz1 1.23 | locus YOL147C, strain pex11, hits give low values 1 | locus YOR061W, strain CKA2, hits give low values 0.979 | locus YOR069W, strain VPS5, hits give low values 0.989 | locus YOR136W, strain idh2, hits give low values 1.02 | locus YOR144C, strain elg1, hits give low values 1.01 | locus YOR184W, strain ser1, hits give low values 0.886 | locus YOR316C, strain cot1, hits give low values 1.02 | locus YPL055C, strain LGE1, hits give low values 0.928 | locus YPL241C, strain CIN2, hits give low values 0.995 | locus YPR119W, strain clb2, hits give low values 1.02 | locus YPR141C, strain kar3, hits give low values 1.01 | locus YPR163C, strain tif3, hits give low values 1.02 | locus YPR167C, strain met16, hits give low values 1 | strain wtn01, hits give low values 0.993
